Reference: PubChem BioAssay AID743398 (Broad Institute, 2014)
Hit rate of the full screen: of about 300,000 compounds, about 3,600 (1.2%) were called active. Cut-off read from the data, not from the text of the source: active = activation above about 30% (passing the limit was not always enough); inconclusive = no clear call, values can overlap the other calls. The full list was thinned out, with actives kept by preference.

Assay: Wnt/beta-catenin pathway activators, primary screen, cell-based, plate reader, single point (AID 743398);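 note: 0% = neutral control wells and 100% = positive control wells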
Conditions: Wnt/beta-catenin reporter cell assay, activator, at 9.35 µM, hits give high values

activation, inactive:
CCC(C)(C)NC(=O)C(c1cccn1C)N(Cc1ccc(C)cc1)C(=O)Cn1nnc2ccccc21 (stereo not drawn) 0.194%
Cc1ccc(Nc2ncnc3c2cnn3C)c(C)c1 0.858%
CCc1ccccc1NC(=O)CSc1nnc(-c2ccncc2)o1 0.131%
COC(=O)Cc1nnn2c1[C@H](C)[C@@H](OC)c1cc(Br)ccc1-2 2.78%
O=C(CSc1ccc([N+](=O)[O-])cn1)Nc1ccc(N2CCOCC2)c(Cl)c1 -0.66%
COc1cccc(-c2nc3nc(C)cc(C)n3c2NC2CCCCC2)c1 5.8%
Cc1cc(O)c(NC(=O)c2ccc(C)c([N+](=O)[O-])c2)cc1C 4.77%
Cc1[nH]c2ccccc2c1CC(=O)Nc1ccc(Nc2cccnc2)c(-c2cccc(Cl)c2)c1 -2.14%
CN1C(=O)C(Br)(Br)CC1c1cccnc1 (stereo not drawn) 0.101%
O=C(NC1CCCCC1)C(c1cc2ccccc2o1)n1c(=O)c(-c2ccco2)nc2ccccc21 (stereo not drawn) 2.44%
COc1ccc(Cn2c(=O)oc3ccccc32)cc1 8.74%
O=C(Nc1ccc(Cl)cn1)c1ccccc1-c1ccccc1 -0.296%
CN(Cc1ccccc1)C(=O)CCC1CCN(C(=O)c2ccco2)CC1 -3.66%
CN(Cc1ccc(C(F)(F)F)cc1)C(=O)[C@H]1O[C@@H](n2cnc3c(N)ncnc32)[C@H](O)[C@@H]1O -3.24%
C=CCc1cccc2cc(C(=O)NC3CCCC3)c(=O)oc12 -0.536%
C=CC1=CCN(S(=O)(=O)C(C)(C)C)[C@@H]1CCO -5.37%
C=CCNC(=O)c1ccc(C)c(Br)c1 -0.707%
CS(=O)(=O)/C(C#N)=C/c1cccn1S(=O)(=O)c1ccc([N+](=O)[O-])cc1 -1.05%
COc1ccc(CCC(=O)c2ccc(OC)cc2)cc1 5.92%
O=C(COc1ccc(Br)cc1F)NCC1(N2CCCCC2)CCCCC1 -3.51%
CS(=O)(=O)N1CCC(C(=O)N2CCN(c3ccccc3)CC2)CC1 -0.44%
COC(=O)C1=C(C)N(Cc2ccc(C(F)(F)F)cc2)C(=NCc2ccccc2)NC1c1ccccc1C(F)(F)F (stereo not drawn) -11.5%
C[C@H](NC(=O)[C@@H]1CCCN1C(=O)[C@@H]1CCCN1C(=O)c1ccccc1)c1ccccc1 -3.41%
CCc1c(-c2ccc(F)cc2)ncn1Cc1cccc(-c2ccccc2)c1 -4.88%
Cc1nonc1NC(=O)c1oc2ccccc2c1C 8.7%
Cc1ccc(NC(=O)CN(C)CC(=O)Nc2cccc(F)c2)cc1[N+](=O)[O-] -4.16%
CC(NC(=O)Nc1ccc2c(c1)OCO2)c1ccncc1 (stereo not drawn) 9.83%
COC(=O)[C@@]12C[C@@H](CC(=O)N3CCC(c4ccccc4)CC3)C(=O)N(Cc3ccccc3)C1=CCC(C)(C)C2 -3.58%
Cn1c(=O)c2cc(NC(=O)NCCc3cccs3)ccc2n1Cc1cccc(C(F)(F)F)c1 -1.78%
O=C(N/N=C/c1cccc([N+](=O)[O-])c1)c1ccncc1 -0.352%
COc1ccc(NC(=O)C2(C)Cc3c(-c4cccc(NC(C)=O)c4)ccnc3O2)cc1OC (stereo not drawn) -0.993%
O=C(NN=Cc1ccco1)C(=O)Nc1ccc(Cl)c([N+](=O)[O-])c1 -3.58%
Cc1cccc(C)c1Cn1c(C)c(C(=O)NCc2cccc(Cl)c2)sc1=O -7.17%
Cc1ccc(S(=O)(=O)N2C[C@]3(O)C[C@@H]4C(=O)N(c5ccccc5)C(=O)[C@@H]4C[C@]3(OC(=O)NC3CC3)C2)cc1 -1.31%
Clc1ccc(-c2csc(-c3ccncc3)n2)cc1 6.51%
Clc1ccc(N/N=C/c2cccs2)nn1 3.73%
O=C(N/N=C/c1ccc([N+](=O)[O-])o1)c1cn(-c2ccccc2)nc1-c1ccc(F)cc1 -0.879%
Cc1cccc(C(=O)OCC(=O)Nc2ccc(F)cc2)c1 -0.891%
Cc1[nH]nc2c1C(c1ccc(Br)cc1)NC2=O (stereo not drawn) 1.31%
COc1cccc(/C=N/Nc2ccc(Cl)nn2)c1 10.5%
COc1cccc(CC(=O)N2CCN(C(=O)C(=O)c3cccc(C(F)(F)F)c3)CC2)c1 -3.95%
CCCc1cc(=O)n2[nH]c(C)c(-c3ccc(Cl)cc3)c2n1 -2.59%
Nc1ncnc2c1ncn2[C@@H]1O[C@H](C(=O)N[C@@H](CCc2ccccc2)C(=O)NCC(=O)N2CCOCC2)[C@@H](O)[C@H]1O -8.65%
Cc1ccc(S(=O)(=O)NCCC(=O)Nc2ccc(C)c(Cl)c2)cc1C -1.93%
c1cc(-c2ccc3[nH]ccc3c2)n2ccnc2c1 3.12%

activation, active:
Cc1cccc(NC(=O)Nc2ccc3c(c2)OCO3)n1 44.4%
CN(C(=O)COC(=O)c1cc(=O)[nH]c2ccccc12)C1CCCCC1 60.6%
CCOc1ccc(/C(O)=C2\C(=O)C(=O)N(c3ccc(OC)cc3)C2c2ccccc2[N+](=O)[O-])cc1 (stereo not drawn) 53.5%
O=C(NCCC1=CCCCC1)c1ccc(-n2cncn2)cc1 36.7%
COc1cccc(OCC(=O)Nc2ccccc2C(N)=O)c1 39.1%
COC(=O)[C@H](CC(C)C)NC(=O)N1CCCCC1C (stereo partly drawn) 39.6%
CC(C)Cc1cc(C(=O)Nc2cc(Br)ccc2O)no1 44.3%
Cc1c(C(=O)Nc2ccccn2)oc2ccc(Br)cc12 34.7%
c1cnc(N2CCN(c3ccc4ccccc4n3)CC2)nc1 36.8%
COc1ccc(/C=N/Nc2ccccc2C(=O)O)cc1 42.5%
Cc1cccc(-c2noc(-c3ccc(F)cc3)n2)c1 51%
Cc1ccc(C(=O)NNc2ncnc3ccccc23)cc1 42.9%
CCCc1cc(C(=O)Nc2ccc(Cl)cn2)cs1 39.5%
